Test results taken from PubChem BioAssay.
The source made the active and inactive calls.

Columns and labels:
[1] = A549 cell viability effects, profiling panel, calcein-AM fluorescence, 48 h, basal (AID 1162); details: higher = more signal
[2] = adipocyte viability effects, profiling panel, cell-based, 3T3-L1 adipocytes, calcein-AM fluorescence, 48 h, basal (AID 1163); details: 3T3-L1 adipocytes viability, higher = more signal
[3] = HepG2 cell viability effects, profiling panel, calcein-AM fluorescence, 48 h, basal (AID 1164); details: higher = more signal
[4] = MM1S cell viability effects, profiling panel, calcein-AM fluorescence, 48 h, basal (AID 1165); details: higher = more signal;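 note: viability of MM1S multiple myeloma cells under basal unstimulated conditions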
[5] = basal RPMI8226 viability, no added stimulus, profiling panel, cell-based, calcein-AM fluorescence, 48 h, PK04 Diversity Set (AID 1166); details: RPMI8226 myeloma viability, higher = more signal;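 note: cells grown under basal conditions without added stimulus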
[6] = basal HepG2 mitochondrial membrane potential changes, profiling panel, cell-based, JC-1 fluorescence, 24 h, 100 nL compound (AID 1167); details: higher = more signal
[7] = basal 3T3-L1 adipocyte mitochondrial potential changes, profiling panel, cell-based, JC-1 fluorescence, 3T3-L1 adipocytes, 24 h, 100 nL compound (AID 1168); details: JC-1 mitochondrial fluorescence, higher = more signal, called active from +8 up or from −8 down
[8] = basal RPMI8226 mitochondrial membrane potential changes, profiling panel, cell-based, JC-1 fluorescence, 24 h, 100 nL compound (AID 1169); details: RPMI8226 myeloma, JC-1 mitochondrial potential fluorescence, higher = more signal
[9] = basal MM1S mitochondrial membrane potential changes, profiling panel, cell-based, JC-1 fluorescence, 24 h, 100 nL compound (AID 1170); details: higher = more signal
[10] = A549 lung cancer cell viability effects, profiling panel, resazurin fluorescence, 24 h, PK04 Diversity Set (AID 1171); details: higher = more signal, called active from +8 up or from −8 down
Note: test concentration not given here.

Structure (SMILES) | z-score [1] | z-score [2] | z-score [3] | z-score [4] | z-score [5] | z-score [6] | z-score [7] | z-score [8] | z-score [9] | z-score [10]
CC(C)C(CO)N1C(=O)[C@@H]2[C@H]3C(=O)OCC=C[C@H]3OC23C=CCN(Cn2nnc4ccccc42)C(=O)[C@@H]13 (stereo not given in full) | -0.746 | -0.191 | -0.751 | 0.48 | -0.653 | -0.578 | -0.373 (inactive) | 0.432 | 0.281 | -0.274 (inactive)
COCCOC(=O)N1C(=O)[C@@]2(c3cc(C#CC4(O)CCCCCC4)ccc31)[C@H](C(=O)N1CCN(c3ncccn3)CC1)[C@H]1C(=O)O[C@H](c3ccccc3)[C@H](c3ccccc3)N1[C@@H]2c1ccc(O)cc1 | 1.09 | 0.146 | 0.871 | -1.12 | -0.372 | -0.641 | 0.799 (inactive) | -0.57 | 0.532 | 0.445 (inactive)
O=c1c2ccc(Br)cc2nc(-c2ccccc2)n1Cc1cccc(O)c1 | -0.277 | 1.02 | 0.196 | -0.115 | 0.195 | -0.0225 | -0.525 (inactive) | 0.385 | -0.258 | 0.0972 (inactive)
COC(=O)[C@@]1(Cc2ccc(OC)cc2)[C@H]2c3cc(C(=O)N4CCCC4)n(CCF)c3C[C@H]2CN1C(=O)c1ccccc1 | -1.41 | 1.71 | -0.336 | 0.0026 | -1.05 | 3.33 | -1.65 (inactive) | -0.178 | -0.0401 | -1.55 (inactive)
C[N+](C)(C)CCCCNC(=O)[C@H]1C[C@H]2C(=O)NCC(=O)N2[C@H]1c1ccc(O)cc1 | -0.143 | -0.811 | 0.658 | 0.519 | 0.124 | 0.227 | -0.12 (inactive) | -0.797 | -0.988 | -1.02 (inactive)
C=CCOC(=O)[C@@H]1[C@H]2C(=O)O[C@H](c3ccccc3)[C@H](c3ccccc3)N2[C@H](c2ccc(OCCOC(=O)[C@@H]3C[C@@H]4C(=O)N[C@@H](CCCCNC(C)=O)C(=O)N4[C@@H]3c3ccc(O)cc3)cc2)[C@@]12C(=O)Nc1ccc(I)cc12 | 0.32 | -0.571 | -0.179 | -0.154 | 0.165 | -0.396 | 1.21 (inactive) | -0.482 | -1.14 | 0.873 (inactive)
[N-]=[N+]=Nc1ccccc1C[C@]1(C(=O)NCCN2CCOCC2)N=C(c2ccc(OCCCO)cc2)O[C@H]1c1ccccc1N=[N+]=[N-] | 0.0861 | 0.784 | -0.111 | -2.41 | -1.2 | 1.23 | 1.27 (inactive) | -1 | -0.571 | -2.47 (inactive)
O=C(O)[C@@]1(Cc2ccccc2)COC(c2ccc(OCCCO)cc2)=N1 | -0.297 | 0.139 | 0.0851 | -0.108 | 0.21 | -0.519 | -0.0997 (inactive) | 0.478 | 0.0336 | 0.542 (inactive)
COC(=O)[C@@]1(Cc2ccc(F)cc2)[C@H]2c3cc(C(=O)N(C)C)n(CCSCCO)c3C[C@H]2CN1C(=O)c1ccccc1 | -0.716 | -0.352 | 0.665 | -0.684 | -1.08 | -0.572 | -0.682 (inactive) | -0.0796 | 0.172 | -0.0793 (inactive)
CN(C)CCCCNC(=O)[C@H]1C[C@H]2C(=O)N[C@@H](CCCC[N+](C)(C)C)C(=O)N2[C@H]1c1cccc(OCCO)c1 | -0.532 | 0.067 | -0.491 | -0.845 | 0.54 | -1.18 | -0.333 (inactive) | -0.674 | -0.448 | 0.0625 (inactive)
COC(=O)C(CC#Cc1ccc2c(c1)[C@]1(C(=O)N2)[C@H](c2ccc(O)cc2)N2[C@H](c3ccccc3)[C@H](c3ccccc3)OC(=O)[C@H]2[C@@H]1C(=O)O)C(=O)OC | 0.391 | -0.987 | 0.0171 | 0.226 | -0.892 | -0.141 | -0.687 (inactive) | 0.491 | 0.412 | -0.279 (inactive)
C=C(/C(=C/C[C@@H](OC(=O)c1ccncc1)c1ccccc1OCCO)c1cnc2ccccc2c1)C(C)C | -0.36 | -0.368 | -3.15 | -3.1 | -2.45 | 0.76 | -0.19 (inactive) | 0.14 | 1.08 | -1.15 (inactive)
C=CCNC(=O)[C@H]1[C@@H]2C(=O)O[C@@H](c3ccccc3)[C@@H](c3ccccc3)N2[C@@H](c2ccc(OCCO)cc2)[C@]12C(=O)N(C(=O)OCCOC)c1ccc(C#CC3=CCCCC3)cc12 | -0.906 | 0.968 | -0.546 | -1.96 | -2.49 | -0.609 | 2.06 (inactive) | -0.753 | -1.05 | 0.248 (inactive)
COc1ccc([Si](C)(C)[C@H]2[C@H](CCn3cc(CCO)nn3)O[C@@]3(C(=O)N(Cc4cccc(N5C(=O)c6cccc7cccc5c67)c4)c4ccccc43)[C@@H]2C)cc1 | -1.05 | -0.354 | -4.39 | -2.83 | -4.51 | 1.6 | 2.9 (inactive) | -1.05 | -2.03 | -3.05 (inactive)
CCCN1C(=O)[C@@]2(Cc3ccccc3)N=C(c3ccc(OCCCO)cc3)O[C@H]2c2ccccc21 | -1.54 | 0.778 | -1.7 | -2.34 | -4.32 | -0.214 | 1.18 (inactive) | -1.27 | -0.647 | -0.232 (inactive)
CCCCC(=C=CC[C@H](O)c1cccc(OCCO)c1)C[C@H](O)COCc1ccccc1 | 0.803 | 0.403 | 0.0132 | -1.06 | -0.63 | 0.214 | 0.254 (inactive) | 0.746 | -0.378 | 1.4 (inactive)
COCCOC(=O)N1C(=O)[C@@]2(c3cc(C#CCCO)ccc31)[C@H](c1ccc(OCCO)cc1)N1[C@H](c3ccccc3)[C@H](c3ccccc3)OC(=O)[C@H]1[C@@H]2C(=O)N1CCc2cc(OC)c(OC)cc2C1 | -0.874 | 0.586 | 0.863 | 0.541 | 0.263 | -0.0698 | 1.79 (inactive) | -0.299 | -1.48 | -0.533 (inactive)
C=C[C@@H](O)[C@H]1CC(c2ccccc2)=NO1 | 0.721 | -3.92 | -0.34 | 0.626 | 0.353 | 0.0313 | -0.809 (inactive) | 0.434 | -0.819 | 0.558 (inactive)
COCCCNC(=O)[C@@]1(C)c2ccccc2C(=O)N(c2ccc(C)cn2)[C@H]1c1ccc(CO)cc1 | -0.255 | -1.13 | -0.956 | -0.0048 | -0.857 | -0.587 | 0.285 (inactive) | 0.054 | -0.295 | 0.999 (inactive)
COc1cc(C(O)C2C=CC3C(=O)NC(=O)C3N2Nc2ccc(Cl)cc2Cl)cc(OC)c1OC (stereo not given) | -0.797 | 0.349 | -0.751 | 0.192 | -1.44 | -0.359 | -1.63 (inactive) | -0.82 | 0.483 | -0.315 (inactive)
CCOC(=O)C1=CC[C@@H](c2cccc(Br)c2)N(S(=O)(=O)c2ccc(C)cc2)[C@H]1c1ccc([N+](=O)[O-])cc1 | -0.699 | -0.349 | -0.203 | -1.07 | -1.24 | 1.45 | 0.097 (inactive) | -0.841 | -1.57 | 0.851 (inactive)
C[N+](C)(C)CCCCCCNC(=O)[C@H]1C[C@H]2C(=O)N3CCC[C@H]3C(=O)N2[C@H]1c1cccc(OCCO)c1 | -0.538 | -1.25 | -0.684 | 0.429 | 0.512 | -1.68 | -0.416 (inactive) | -0.173 | -0.167 | 0.558 (inactive)
